We go through 9 molecules from PubChem BioAssay (Tox21).

Molecules are shown by their SMILES. Values without a mark were called inactive. Inconclusive results are not listed. The source made the active and inactive calls. Unless noted, calls follow the shape of the dose curve; as a rule, active = well fitted curve in the direction sought with a large enough effect in the repeat runs; inconclusive = weak or mixed curves; inactive = no such curve, though single readings can be large; an effect the other way counts as inactive or inconclusive.

The nature of experiment [1]: qHTS RealTime-Glo MT Cell Viability Assay in HEK293 cells - 0 hour (AID 1224880). Also: top concentration of the series differs between compounds; nearly all actives have a fitted effect of over 45% in size. In a few lines: (§1)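 Viable HEK293 cells reduce a cell-permeant prosubstrate; the product diffuses out and is consumed by NanoLuc in the medium to give light. Compounds went in after a 5 h incubation and plates were read over the treatment course.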
Background: Quantitative high-throughput screening tests each substance at several concentrations.

Experiment [2] in a line: A CellTox Green Cytotoxicity Assay to monitor cytotoxicity in HEK293 cells - 32 hour (AID 1224881). Also: nearly all actives have a fitted effect of over 40% in size. Summed up: (§2)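 Fluorescence intensity, read at 0, 8, 16, 24, 32 and 40 h of compound treatment, reflected dye binding to DNA of dead HEK293 cells; compounds (23 nL, DMSO) were added 5 h after plating cells with reagent.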
Experiment [3] in a line: A CellTox Green Cytotoxicity Assay to monitor cytotoxicity in HepG2 cells - 0 hour (AID 1224882). Also: nearly all actives have a fitted effect of over 35% in size. Summed up: (§3)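 Using 1536-well format, dye-containing HepG2 suspension was seeded, allowed 5 h at 37 C/5% CO2, dosed by pintool with compounds, positive and negative controls, and imaged for fluorescence across 40 h.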
Experiment [4] in a line: A CellTox Green Cytotoxicity Assay to monitor cytotoxicity in HepG2 cells - 32 hour (AID 1224883). Also: nearly all actives have a fitted effect of over 50% in size. In a few lines:
as §3

Experiment [5] is described as follows: A CellTox Green Cytotoxicity Assay to monitor cytotoxicity in HEK293 cells - 8 hour (AID 1224884). Also: nearly all actives have a fitted effect of over 35% in size. Summed up:
as §2

A short description of experiment [6]: qHTS RealTime-Glo MT Cell Viability Assay in HepG2 cells - 16 hour (AID 1224885). Also: nearly all actives have a fitted effect of over 50% in size. In a few lines: (§4)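 Real-time, nonlytic viability: 600 HepG2 cells/well mixed with NanoLuc enzyme plus prosubstrate; 5 h settle, compound (DMSO) added by pintool; luminescence monitored over 40 h at 37 C.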
Experiment [7] in a line: qHTS RealTime-Glo MT Cell Viability Assay in HEK293 cells - 24 hour (AID 1224886). Also: nearly all actives have a fitted effect of over 50% in size. Also: potency is read from the fitted curve at half-maximal effect. Summed up: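 Cells + reagent dispensed (600 cells/well, HEK293) → 5 h at 37 C/5% CO2 → 23 nL compound in DMSO pinned → 40 h at 37 C → luminescence read at 0, 8, 16, 24, 32, 40 h.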
Experiment [8] is described as follows: qHTS RealTime-Glo MT Cell Viability Assay in HEK293 cells - 8 hour (AID 1224887). Also: nearly all actives have a fitted effect of over 50% in size. Also: potency is read from the fitted curve at half-maximal effect. In a few lines: as §1
The nature of experiment [9]: A CellTox Green Cytotoxicity Assay to monitor cytotoxicity in HEK293 cells - 16 hour (AID 1224888). Also: nearly all actives have a fitted effect of over 35% in size. In a few lines:
as §2

A short description of experiment [10]: qHTS RealTime-Glo MT Cell Viability Assay in HepG2 cells - 0 hour (AID 1224889). Also: nearly all actives have a fitted effect of over 50% in size. In a few lines: as §4
Experiment [11] in a line: A CellTox Green Cytotoxicity Assay to monitor cytotoxicity in HepG2 cells - 8 hour (AID 1224890). Also: nearly all actives have a fitted effect of over 45% in size. In a few lines:
as §3

Experiment [12] can be described thus: qHTS assay to identify small molecule antagonists of the estrogen receptor alpha (ER-alpha) signaling pathway using the BG1 cell line in the presence of 0.1 nM 17-beta-estradiol - cell viability counter screen (AID 1259241). Also: nearly all actives have a fitted effect of over 40% in size. In a few lines:
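The cell line endogenously expresses full-length ER-alpha and carries four EREs driving luciferase. Cells are cultured 5 days hormone-free, treated 22 hr with compounds and 0.1 nM estradiol, then viability is read by fluorescence.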

The nature of experiment [13]: qHTS assay to identify small molecule antagonists of the androgen receptor (AR) signaling pathway using the MDA cell line in the presence of 0.5 nM R1881 - cell viability counter screen (AID 1259242). Also: nearly all actives have a fitted effect of over 45% in size. In a few lines:
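Viability of MDA-kb2 cells was multiplexed with the luciferase AR readout; after 16 hr with compounds and R1881 at 0.5 nM final, CellTiter-Fluor fluorescence was recorded.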

The target in experiment [14] is Estrogen receptor (Homo sapiens) (UniProt P03372). The experiment in a line: qHTS assay to identify small molecule antagonists of the estrogen receptor alpha (ER-alpha) signaling pathway using the BG1 cell line in the presence of 0.1 nM 17-beta-estradiol (AID 1259244). Also: nearly all actives have a fitted effect of over 50% in size. Summed up:
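Estradiol at 0.1 nM (final) stimulates the endogenous ER-alpha of VM7Luc4E2 cells carrying an ERE-driven luciferase; compounds are co-incubated 22 h at 37C and luciferase output quantified by luminescence.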

Experiment [15] can be described thus: qHTS assay to identify small molecule HDAC inhibitors - cell viability counter screen (AID 1259365). Summed up: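 Viability readout: CellTiter-Glo luminescence. Wild-type HCT-116 cells, 2hr compound treatment following overnight attachment at 37 C.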
Experiment [16] is described as follows: qHTS assay to identify small molecule agonists of the sonic hedgehog signaling (Shh) pathway - cell viability counter screen (AID 1259366). Also: nearly all actives have a fitted effect of over 50% in size. Summed up:
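Viability measured fluorometrically (CellTiter-Fluor, 1hr, 37C) in 3T3 Gli1-Luc reporter cells after 23hr compound exposure within a 24hr incubation at 37C/5% CO2.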

A short description of experiment [17]: qHTS assay to identify small molecule antagonists of the sonic hedgehog signaling (Shh) pathway - cell viability counter screen (AID 1259367). Also: nearly all actives have a fitted effect of over 55% in size. In a few lines: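 After a 4 hr settling period, 3T3 Gli1-Luc cells were treated with DMSO-dissolved chemicals and conditioned medium, kept 24 hr at 37C in 5% CO2, and assayed for viability by CellTiter-Fluor fluorescence following 1 hr reagent incubation.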

Experiment [18] in a line: qHTS assay to identify small molecule HDAC inhibitors (AID 1259364).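 Also: wild-type HCT-116 cells with endogenous class I/II HDAC activity; top concentration of the series differs between compounds; nearly all actives have a fitted effect of over 45% in size.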 In a few lines: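 Read-out: luminescence of HDAC-Glo I/II reagent, 30 min RT, reflecting class I/II deacetylase activity in whole HCT-116 cells pre-exposed 2 h to DMSO-dissolved compounds.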
A short description of experiment [19]: qHTS assay to identify small molecule phospholipidosis (PLD) inducers (AID 1259344; active = well fitted curve in the direction sought with a large enough effect; an effect the other way counts as inactive or inconclusive). Summed up: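 HepG2 cells grown on collagen I take up LipidTOX Red while exposed to compound for 24 h; after fixation they are imaged at 20x and pit metrics are extracted.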

Sequence of Estrogen receptor (Homo sapiens) (P03372 whole entry, looked up): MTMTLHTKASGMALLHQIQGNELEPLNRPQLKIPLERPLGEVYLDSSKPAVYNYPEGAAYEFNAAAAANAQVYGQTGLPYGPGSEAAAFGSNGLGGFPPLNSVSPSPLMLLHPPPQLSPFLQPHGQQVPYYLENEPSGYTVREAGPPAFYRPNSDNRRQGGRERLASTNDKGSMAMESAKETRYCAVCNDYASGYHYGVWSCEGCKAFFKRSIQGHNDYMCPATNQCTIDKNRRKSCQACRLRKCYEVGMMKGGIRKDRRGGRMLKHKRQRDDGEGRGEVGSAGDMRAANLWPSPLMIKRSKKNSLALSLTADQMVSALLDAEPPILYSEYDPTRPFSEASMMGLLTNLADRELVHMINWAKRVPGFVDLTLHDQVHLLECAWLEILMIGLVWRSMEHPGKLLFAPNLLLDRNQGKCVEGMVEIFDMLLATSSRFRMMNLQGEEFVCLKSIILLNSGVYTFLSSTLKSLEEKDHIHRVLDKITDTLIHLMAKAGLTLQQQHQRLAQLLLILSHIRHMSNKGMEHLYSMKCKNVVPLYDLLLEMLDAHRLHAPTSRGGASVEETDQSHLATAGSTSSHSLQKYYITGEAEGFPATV

For `CC(C)=CCCC(C)C=O` (configuration not stated), the Potency entry in [1], in experiment [2], in experiment [3], in experiment [4], in experiment [5] and in experiment [7] was “inactive” each time. The Potency entry in experiment [8], in experiment [9], in experiment [10], in experiment [11], in experiment [12] and in experiment [13] was “inactive” throughout. Moreover, the Potency entry in [14], in experiment [16] and in [17] was “inactive” each time. Further, the result in experiment [6] and in [15] was inactive.
With `CCOc1ccccc1O`, the Potency entry in experiment [1], in [2], in [3], in experiment [4], in [5] and in experiment [8] was “inactive” in each case. For the same molecule, the Potency result in experiment [9], in experiment [10], in [11], in experiment [12], in [13] and in experiment [18] was “inactive” each time. Besides, the Potency entry in experiment [16] and in experiment [17] was “inactive” throughout. The molecule was called inactive in experiment [6] and in experiment [15]. Further, the Potency in [7] is 19.5 µM (active).
For the molecule `O=Cc1ccc([N+](=O)[O-])cc1`, the Potency result in [1], in experiment [2], in experiment [3], in [4], in experiment [5] and in experiment [7] was “inactive” throughout. Also, the Potency result in [8], in experiment [9], in experiment [10], in experiment [11], in [12] and in experiment [13] was “inactive” each time. Further, the Potency entry in experiment [18], in experiment [16] and in experiment [17] was “inactive” throughout. Moreover, the outcome in experiment [6] and in experiment [15] was inactive.
Turning to `O=C(O)CNc1ccccc1`, the Potency result in experiment [1], in experiment [2], in experiment [3], in experiment [4], in [5] and in experiment [7] was “inactive” throughout. Moreover, the Potency result in experiment [8], in experiment [9], in experiment [10], in experiment [11], in experiment [12] and in experiment [13] was “inactive” in each case. The Potency result in experiment [18], in experiment [16] and in [17] was “inactive” throughout. In addition, the molecule was called inactive in experiment [6] and in experiment [15].
`CCCCCCOC(=O)c1ccccc1`: the Potency entry in [1], in [2], in [3], in [4], in experiment [5] and in [7] was “inactive” throughout. The Potency entry in experiment [8], in [9], in [10], in experiment [11], in [12] and in experiment [13] was “inactive” throughout. Besides, the Potency entry in [14], in [16] and in experiment [17] was “inactive” each time. Besides, the molecule was called inactive in [6] and in experiment [15].
Consider `O=[N+]([O-])c1ccccc1CCO`, for which the Potency entry in experiment [1], in experiment [2], in experiment [3], in experiment [4], in [5] and in [7] was “inactive” each time. The Potency result in experiment [8], in [9], in [10], in experiment [11], in experiment [12] and in experiment [13] was “inactive” each time. Besides, the Potency result in experiment [18], in experiment [16] and in [17] was “inactive” in each case. In addition, the result in experiment [6] and in [15] was inactive.
Consider `O=C(NC1CCN(CCc2c[nH]c3ccccc23)CC1)c1ccccc1`, for which the Potency entry in experiment [1], in experiment [2], in [3], in experiment [4], in [5] and in experiment [9] was “inactive” throughout. Also, the Potency result in [10], in [11], in experiment [12], in [13] and in experiment [17] was “inactive” throughout. For the same molecule, the molecule was classed as inactive in experiment [6] and in [15]. Also, the Potency in experiment [7] is 8.49 µM (active); in experiment [8], 9.52 µM (active).
For the molecule `CC(Cc1ccccc1)(NC(=O)CN)c1ccccc1` (configuration not stated), the Potency entry in experiment [1], in experiment [2], in experiment [3], in experiment [4], in [5] and in experiment [7] was “inactive” in each case. Moreover, the Potency entry in [8], in [9], in [10], in experiment [11], in experiment [12] and in experiment [13] was “inactive” each time. For the same molecule, the Potency result in experiment [19], in experiment [18], in [16] and in experiment [17] was “inactive” throughout. Also, the outcome in experiment [6] and in experiment [15] was inactive.
As for `Cc1c(Cl)cccc1Nc1ccccc1C(=O)O`, the Potency result in [1], in experiment [2], in experiment [3], in experiment [4], in experiment [5] and in experiment [7] was “inactive” each time. The Potency result in experiment [8], in experiment [9], in [10], in experiment [11], in experiment [12] and in experiment [13] was “inactive” throughout. Also, the Potency result in experiment [19], in experiment [18], in [16] and in [17] was “inactive” throughout. For the same molecule, the outcome in [6] was inactive.
